CYP2C9 inh: blocks human cytochrome P450 2C9. AID 777. CYP2C9 Supersomes, luciferin-H conversion, luminescence. 20% of 96,000 active. inhibition, % at 5 µM;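 active = blocking of liver enzyme CYP2C9 beyond about 50% at 5 µM, limit read from the data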
CYP2C19 inhib: human CYP2C19 inhibition; 21% of 96,000 active; CYP2C19 Supersomes, luciferin-H EGE luminescence, 30 min; P33261; AID 778; inhibition, % at 5 µM;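 active = CYP2C19 inhibition above a set limit at 5 µM in the primary screen, cut at about 50% in these data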;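 note: plate controls were negative control wells for no effect and 2.5 mM tranylcypromine positive control for full effect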
Target sequence (P33261 whole entry, looked up): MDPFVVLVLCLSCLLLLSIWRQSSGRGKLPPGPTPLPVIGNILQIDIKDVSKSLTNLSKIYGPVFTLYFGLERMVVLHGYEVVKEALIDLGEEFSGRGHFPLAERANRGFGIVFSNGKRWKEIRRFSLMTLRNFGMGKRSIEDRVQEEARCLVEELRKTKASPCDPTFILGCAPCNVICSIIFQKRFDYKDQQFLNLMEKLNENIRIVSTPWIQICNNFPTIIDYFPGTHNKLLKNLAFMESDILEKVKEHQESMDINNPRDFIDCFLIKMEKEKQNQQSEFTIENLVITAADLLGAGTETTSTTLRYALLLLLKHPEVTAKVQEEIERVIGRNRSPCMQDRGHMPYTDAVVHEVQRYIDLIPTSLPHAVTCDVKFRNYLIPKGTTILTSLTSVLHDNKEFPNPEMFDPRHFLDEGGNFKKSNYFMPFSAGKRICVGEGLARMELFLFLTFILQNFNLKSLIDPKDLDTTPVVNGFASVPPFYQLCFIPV
PostGolgi ctrl: yeast control strain growth, post-Golgi counter-screen. efflux-deficient yeast background strain, growth absorbance A615, 16 h. inhibition, % at 10 µM. 5% of 98,000 active. AID 738
CYP2C9 activ: activators of human CYP2C9. P11712. recombinant CYP2C9, luciferin-H conversion, luminescence; hits give high values; factor 1 = untreated enzyme, 0 = blocked. activation factor at 5 µM. 1.4% of 96,000 active. AID 1024;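 active = activation factor of 2 or more for CYP2C9 at a 5 µM dose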;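 note: 0 = sulfaphenazole-blocked wells and 1 = vehicle-only wells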
CYP2C19 act: activators of human cytochrome P450 2C19; activation factor at 5 µM; recombinant CYP2C19, luciferin-H EGE luminescence; hits give high values; 0 = fully inhibited enzyme, 1 = untreated enzyme; 96,000 tested, under 10 active; P33261;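 active = activation factor of at least 2 at 5 µM in the primary screen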;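 note: 0 = wells with 2.5 mM tranylcypromine and 1 = vehicle-only wells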
PostGolgi yeast: growth inhibition of a yeast mutant, post-Golgi transport screen | post-Golgi transport phenotypic cell assay | inhibition, % at 10 µM | 0.9% of 98,000 active | AID 739;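 note: yeast cells grown in 1536-well plates; yeast grown about 18 h at 30C before absorbance read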
An asterisk follows results filed as active; . = no result given. This is a sample that favours compounds with a hit; in the whole collection about 32% have one here. Cut-off read from the data, not from the text of the source, unless noted: active = inhibition above about 30%; inactive = the rest.

SMILES	CYP2C9 inh	CYP2C19 inhib	PostGolgi ctrl	CYP2C9 activ	CYP2C19 act	PostGolgi yeast
CC1CCc2c(C(=O)Oc3cccc(-n4cnnn4)c3)csc2C1 (stereo not given)	-9	2	26	1.1	1	10
Cc1nc(Nc2ccc(F)cc2)[nH]c(=O)c1CCC(C)C	.	.	32*	.	.	3
CCCCN1C(=O)NC(NC(=O)c2ccco2)(C(F)(F)F)C1=O (stereo not given)	3	2	4	1	1	-6
COc1ccc(OC)c(NC(=O)Nc2cccc3ccccc23)c1	39	6	4	0.6	0.9	-9
Cc1ccc(Nc2nc(N)nc(CN3CCN(c4ccccc4F)CC3)n2)cc1	7	5	8	0.9	1	6
Cc1ccnc(NC(=O)CSc2cc(=O)n(C)c3ccccc23)c1	-209	-127	17	3.1*	2.3*	-3
CCOC(=O)C(NC(C)=O)(NS(=O)(=O)c1ccccc1)C(F)(F)F (stereo not given)	-3	5	6	1	1	-1
O=C(N/N=C/c1ccncc1)c1ccccc1	3	33	10	1	0.7	1
Cc1ccc(N=C(NO)c2nonc2N)cc1	9	42	41*	0.9	0.6	-3
COc1ccccc1NC(=O)COc1ccc(/C=N/NC(=O)CSCc2ccc(Cl)cc2)cc1	66*	63*	0	0.3	0.4	-3
COc1ccc(S(=O)(=O)NCc2ccc(C)cc2)cc1	-75	99*	12	1.8	0	-3
CCOc1cc(S(=O)(=O)N2CCCC2)ccc1Cl	-43	51*	17	1.4	0.5	0
CC(C)CN1C(=O)c2ccc(C(=O)NCc3ccc4c(c3)OCO4)cc2C1=O	16	-5	2	0.8	1	-3
CC(=O)N1CCc2cc(Br)cc(S(=O)(=O)NCCN3CCCCC3C)c21 (stereo not given)	2	8	1	1	0.9	-1
C/C(N)=C(/C#N)C(=O)CSc1nnc(Nc2cccc(C)c2C)s1	66*	66*	14	0.3	0.3	6
Cc1ccc(NC(=S)NNC(=O)c2ccco2)cc1	0	9	-5	1	0.9	-8
COc1cccc(NC(=O)c2nnn(CCc3ccccc3)c2N)c1	92*	73*	7	0.1	0.3	-6
COCCn1c(C2CCCCC2)nc2sc3ccccc3c(=O)c2c1=O	77*	61*	85*	0.2	0.4	39*
COc1cc(C(=O)Nc2nc3ccc(S(=O)(=O)N4CCOCC4)cc3s2)cc(OC)c1OC	79*	54*	4	0.2	0.5	0
COC(=O)n1ccc(C(=O)Nc2ccccc2F)n1	7	4	4	0.9	1	0
CC1CN(C2CCN(S(=O)(=O)Cc3ccccc3)CC2)CC(C)O1 (stereo not given)	2	-9	4	1	1.1	11
CN(C)Cc1nc2ccccc2c(=O)n1Cc1nc(-c2cc3ccccc3o2)cs1	70*	18	2	0.3	0.8	-2
O=C(CS(=O)(=O)c1ccccc1)Nc1nc(-c2ccccc2)cs1	98*	76*	41*	0	0.2	-8
CC(C)Cn1c(C(C)NC(=O)Cc2ccccc2)nc2ccccc21 (stereo not given)	9	29	16	0.9	0.7	-3
O=C(CCl)Nc1cccn2ncnc12	-33	-6	5	1.3	1.1	7
SMILES	CYP2C9 inh	CYP2C19 inhib	PostGolgi ctrl	CYP2C9 activ	CYP2C19 act	PostGolgi yeast
O=C(CN1CCN(c2ncccn2)CC1)NCCC1=CCCCC1	94*	54*	4	0.1	0.5	17
CCCc1cc(-c2n[nH]c(C(=O)OCC)c2-c2cscn2)c(O)cc1O	67*	56*	2	0.3	0.4	7
CC1CCN(C(=O)CSc2nnc(Cc3cc(=O)[nH]c(=O)[nH]3)n2-c2ccc(Cl)cc2)CC1	4	8	-5	1	0.9	1
Cc1cc(S(=O)(=O)N2CCN(Cc3ccc4c(c3)OCO4)CC2)cc(C)c1N1CCCC1=O	36	16	19	0.6	0.8	0
O=C(/C=C/c1ccccc1)N/C(=C/c1ccccc1)C(=O)N1CCCCC1	14	-12	3	0.9	1.1	4
CC(NC(=O)NC1CCCCC1)C(c1cccs1)N1CCN(C)CC1 (stereo not given)	11	-2	4	0.9	1	-9
O=C(c1ccco1)N1CCN(C(c2ccccc2Cl)c2nnnn2CC2CCCO2)CC1 (stereo not given)	-9	-11	4	1.1	1.1	5
Cn1c(=O)c2c(ncn2CC(=O)N2CCc3ccccc3C2)n(C)c1=O	-13	-19	11	1.1	1.2	-15
COCCN1C(=O)C(=O)/C(=C(/O)c2ccc(S(=O)(=O)N3CCOCC3)cc2)C1c1ccc(C(C)C)cc1 (stereo not given)	-3	-14	-5	1	1.1	4
O=C(O)CSc1nnc(-c2ccccc2)o1	12	10	3	0.9	0.9	3
CCOc1c2ccc(C(=O)NCC34CC5CC(CC(C5)C3)C4)cc2nn1CC	25	7	-1	0.7	0.9	5
O=C(c1ccc(Cn2cc(Br)cn2)o1)n1cccn1	21	55*	6	0.8	0.5	-4
Cc1cc(C(=O)COC(=O)C2=NNC(=O)CC2)c(C)n1-c1ccc(OC(F)F)cc1	27	30	-2	0.7	0.7	-5
CS(=O)(=O)N(CC(=O)NC1CCCCC1)Cc1ccc(Cl)cc1	-17	23	20	1.2	0.8	4
O=S(=O)(c1ccc(Cl)cc1)N1CCCC1c1nc(-c2cccc(Cl)c2)no1 (stereo not given)	26	7	33*	0.7	0.9	1
CCCCCCCN1N=C(C)C(C(=O)c2ccccc2)C1=O (stereo not given)	94*	8	-4	0.1	0.9	-3
Brc1ccc(OCCCN2CCOCC2)cc1	3	78*	6	1	0.2	2
CCc1c(C)nc2ncnn2c1N1CCCC(C(=O)NCc2ccc3c(c2)OCO3)C1 (stereo not given)	70*	29	3	0.3	0.7	1
Cc1ccc(CSCCNC(=O)CCSc2ccccc2)cc1	65*	26	9	0.3	0.7	-3
Nc1cc(=O)nc(SCC(=O)Nc2cccc3ccccc23)n1CCc1ccccc1	-19	36	-6	1.2	0.6	24
O=C(Cn1nnc(-c2ccc(Cl)cc2)n1)NCC1CCCCC1	33	45	5	0.7	0.5	-4
COCCn1c(Sc2ccccc2)nc2c1c(=O)[nH]c(=O)n2C	4	-7	26	1	1.1	3
COc1ccc(-c2cc(CCCC(=O)NCCc3cc(OC)ccc3OC)no2)cc1	66*	57*	11	0.3	0.4	-3
Cc1ccc(S(=O)(=O)N2CCCN(S(=O)(=O)c3ccc4c(c3)OCCO4)CC2)cc1	-171	27	12	2.7*	0.7	2
N#CC1=C(N)Oc2n[nH]c(-c3cccs3)c2C1c1ccoc1 (stereo not given)	14	21	26	0.9	0.8	9
CCn1c(SCc2nc3ccccc3[nH]2)nnc1-c1cccnc1	-32	78*	10	1.3	0.2	-5
CC(=Nc1ccc(C)c(C)c1)C1=C(O)CCC1=O	34	54*	0	0.7	0.5	2

Screening data (PubChem BioAssay)
